Data from PubChem BioAssay (NCI).
Compounds without any hit were thinned out: in the full panel of roughly 83,000, 20% have a hit.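 Results are percent growth after 48 hours of single-concentration exposure. 100 means growth as in untreated cells, lower positive values show inhibition; negative values down to -100 show cell death.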 Values without a mark were called inactive. Active and inactive are the calls of the source. The calls were made as follows: active = growth percent below 10; inactive = the rest.

Tests used:
Assay in all cases: NCI-60 one-dose screen, 48 h (100 = growth as untreated, 0 = no growth, -100 = all killed)
Settings in all cases: 10 µM unless noted
[1] = tested on: HCT-15 colon
[2] = tested on: HT29 colon
[3] = tested on: SNB-75 CNS
[4] = tested on: SNB-19 CNS
[5] = tested on: U251 CNS
[6] = tested on: PC-3 prostate
[7] = tested on: SK-MEL-5 melanoma
[8] = tested on: UACC-62 melanoma
[9] = tested on: LOX IMVI melanoma
[10] = tested on: SK-MEL-28 melanoma
[11] = tested on: SK-MEL-2 melanoma
[12] = tested on: EKVX NSCLC
[13] = tested on: SN12C renal
[14] = tested on: UO-31 renal
[15] = tested on: TK-10 renal
[16] = tested on: ACHN renal
[17] = tested on: CAKI-1 renal
[18] = tested on: A498 renal
[19] = tested on: CCRF-CEM leukemia
[20] = tested on: MOLT-4 leukemia

Row | Structure (SMILES) | growth [1] | growth [2] | growth [3] | growth [4] [%] | growth [5] | growth [6] [%] | growth [7] [%] | growth [8] [%] | growth [9] | growth [10] | growth [11] [%] | growth [12] [%] | growth [13] [%] | growth [14] [%] | growth [15] [%] | growth [16] [%] | growth [17] [%] | growth [18] | growth [19] | growth [20]
1 | CCS/C(Nc1ccccc1)=C(\C#N)C(=O)N/N=C/c1ccc(Cl)cc1Cl | 19.9% | 9.53% (active) | -6.89% (active) | 19.6 | 19.1% | 31.5 | 12.4 | 26.6 | 34.4% | 60.5% | 28.3 | 47.4 | 34.5 | 41.9 | 56.7 | 38.2 | 31.5 | -2.1% (active) | 9.86% (active) | 18.3%
2 | Cc1nnc(-n2c(O)cc(=O)n(-c3ccccc3)c2=S)nc1/C=C/c1ccc(N(C)C)cc1 | 28.9% | 24.3% | 17.3% | 59.8 | 53.7% | 67.1 | 60.6 | 11.7 | 18.8% | 58.6% | 55.2 | 66.7 | 65.3 | 17.1 | 28.1 | 62 | 23.4 | 52.1% | 52.5% | 56.1%
3 | N#CC1C=CN(CC(N)=O)c2ccc3cccnc3c21 (stereo not given) | 96.2% | 88.3% | 87.2% | 96.1 | 91.7% | 84.2 | 96.5 | 96.9 | 97.5% | 104% | 116 | 97.9 | 96.3 | 97.9 | 115 | 104 | 91.2 | 85.9% | 78% | 98%
4 | CCOC(=O)c1cc2c(=O)oc3ccccc3c2oc1=O | 96% | 96% | 82.1% | 105 | 91.6% | 69.3 | 106 | 95.8 | 91.5% | 116% | 78.1 | 111 | 98.3 | 82.7 | 98.6 | 89.8 | 111 | 106% | 88.5% | 87.1%
5 | CCN(CC)c1nc(SCc2ccccc2Cl)ncc1C | 96.4% | 107% | 97.8% | 96.4 | 92.6% | 89.9 | 83.8 | 81.2 | 95.9% | 118% | 118 | 101 | 96.7 | 102 | 117 | 108 | 88.8 | 91.2% | 92.7% | 105%
6 | COc1ccc(-c2nnc3n(C)c(=O)c4ccccc4n23)cc1N | 27.2% | 4.95% (active) | 7.89% (active) | 31.1 | 23.8% | 22.1 | 11.4 | 12.9 | 37.5% | 53.6% | 22 | 55.7 | 34.6 | 44.3 | 45.3 | 50.8 | 29.2 | -8.12% (active) | 18.5% | 33.4%
7 | O=[N+]([O-])c1ccc(-c2nc(N3CCOCC3)c3c4c(sc3n2)CCCC4)cc1 | 97.8% | 94.8% | 76.6% | 115 | 102% | 101 | 94.1 | 85.1 | 86% | 111% | 95.6 | 93.8 | 106 | 67.2 | 105 | 96.2 | 76.5 | 109% | 101% | 86.4%
8 | CCN(CC)CCOc1ccc(-c2c(-c3ccccc3)c(=O)oc3ccccc23)cc1 | 72.2% | 51.7% | 81.8% | 90.7 | 85.5% | 64.9 | 71.6 | 82.7 | 81.3% | 98.6% | 82.5 | 94.6 | 80.3 | 61.5 | 95.9 | 100 | 97.5 | 72% | 95.7% | 80.7%
9 | CC(C)(C)c1cc(-c2nc3ccc(N4CCN(S(C)(=O)=O)CC4)cc3[nH]2)cc(C(C)(C)C)c1O | 69.2% | 81% | 73.8% | 104 | 90.2% | 91.7 | 95.7 | 94.5 | 91.8% | 94.3% | 94 | 101 | 97.7 | 97 | 90.4 | 72.4 | 75.5 | 99.4% | 84.5% | 64.6%
10 | CCCCNC(=O)Oc1ccc(/C(=C(/CC)Cc2ccccc2)c2ccc(OCCN3CCCCCC3)cc2)cc1 | -29.9% (active) | -21% (active) | 61.2% | 45.2 | 25.7% | 39.8 | 13.1 | 24 | -93.6% (active) | -6.15% (active) | 84.9 | 59.2 | 25.8 | 35.2 | 92.4 | 66.4 | 72.1 | 72% | 5.36% (active) | 2.34% (active)
11 | Cc1ccccc1Cn1cnc2ccc(-c3cc(NC(=O)c4ccc(NC5CCN(C)CC5)cc4)n[nH]3)cc21 | 102% | 56.6% | -11.4% (active) | 95 | 75.9% | 68.8 | 79.3 | 73.2 | 56.7% | 92.2% | 98.3 | 91.9 | 29.7 | 89.2 | 105 | 107 | 68.6 | 47.8% | 72% | 43%
12 | COc1ccc2c(c1)[n+]([O-])c(C(=O)/C=C/C=C(\Cl)c1cc(OC)c(OC)c(OC)c1)c(C)[n+]2[O-] | 95.4% | 101% | -26% (active) | 55.9 | 8.58% (active) | 93 | 121 | 68.2 | 41.7% | 99.1% | 47.2 | 85.6 | 78.1 | 107 | 89.2 | 44.7 | 79.1 | 96.6% | 99.8% | 96.1%
13 | COC(=O)/C=C1/SC(=Nc2ccc(C)cc2)N(CCc2c[nH]c3ccc(O)cc23)C1=O | 14.7% | 90.9% | 52% | 51.8 | 34.7% | 39 | 50.5 | 42.2 | -17.8% (active) | 48.4% | 35.4 | 49.6 | 45.4 | 46.8 | 94.6 | 57.4 | 69.9 | 67.1% | 1.81% (active) | -8.16% (active)
14 | Nc1ncnc2c1N=C(c1ccc(Cl)cc1)CC(c1ccc3c(c1)OCO3)N2 (stereo not given) | 98.6% | 91.7% | 85.7% | 86.4 | 92.8% | 85.2 | 98 | 94.8 | 96.5% | 99.8% | 52 | 94.6 | 97.2 | 80.5 | 111 | 87.6 | 84.1 | 99.5% | -54.1% (active) | 71.5%
15 | O=C(c1ccc(Cl)cc1)N1CCN(c2ccnc3cc(Cl)ccc23)CC1 | 95.5% | 81.7% | 110% | 84.2 | 78.7% | 80 | 90.8 | 71.5 | 103% | 99.6% | 88.9 | 96.4 | 91.2 | 58 | 108 | 85.8 | 85.7 | 55.6% | 90.9% | 87.1%
